# Inconclusive results are not listed. Values without a mark were called inactive. Active and inactive are the calls of the source. Calls follow the shape of the dose curve; as a rule, active = well fitted cell-killing curve with a large enough effect; inconclusive = small, poorly fitted or top-dose-only effect, or effect the other way; inactive = no such curve, though single readings can be large or run the other way.
# Columns and labels:
# [1] = Quantitative High-Throughput drug screen in 47 multiple myeloma cell lines against the NCATS MIPE library collection: MM1R_ATCC cell viability assay (AID 1918981); also: nearly all actives have a fitted effect of over 35% in size
# Summary of the method: (§1)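 Cells were exposed to library compounds for 48 hours, after which ATP was measured by CellTiter-Glo. Signal was taken as median relative luminescence units.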
# [2] = Quantitative High-Throughput drug screen in 47 multiple myeloma cell lines against the NCATS MIPE library collection: LP1_DSMZ cell viability assay (AID 1918982); also: nearly all actives have a fitted effect of over 35% in size
# Summary of the method: as §1
# [3] = Quantitative High-Throughput drug screen in 47 multiple myeloma cell lines against the NCATS MIPE library collection: KMS28PE_JCRB cell viability assay (AID 1918983); also: nearly all actives have a fitted effect of over 35% in size
# Summary of the method: as §1
# [4] = Quantitative High-Throughput drug screen in 47 multiple myeloma cell lines against the NCATS MIPE library collection: KMS34_JCRB cell viability assay (AID 1918985); also: nearly all actives have a fitted effect of over 40% in size
# Summary of the method: as §1
# [5] = Quantitative High-Throughput drug screen in 47 multiple myeloma cell lines against the NCATS MIPE library collection: SKMM1_PLB cell viability assay (AID 1919863); conditions: SKMM1 myeloma viability, CellTiter-Glo ATP, 48 h; viability: stronger effect = lower value; also: nearly all actives have a fitted effect of over 35% in size
# Summary of the method: as §1
# [6] = Quantitative High-Throughput drug screen in 47 multiple myeloma cell lines against the NCATS MIPE library collection: XG1_PLB cell viability assay (AID 1919866); also: nearly all actives have a fitted effect of over 35% in size
# Summary of the method: as §1
# [7] = Quantitative High-Throughput drug screen in 47 multiple myeloma cell lines against the NCATS MIPE library collection: UTMC2_PLB cell viability assay (AID 1919868); conditions: CellTiter-Glo ATP luminescence, 48 h; viability (% of DMSO control): at 45.8 µM (top of the series); also: nearly all actives have a fitted effect of over 55% in size;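 as to viability (% of DMSO control): 100% = DMSO-only wells and 0% = media-only wells without cells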
# Summary of the method: as §1
# [8] = Quantitative High-Throughput drug screen in 47 multiple myeloma cell lines against the NCATS MIPE library collection: PCM6_Riken cell viability assay (AID 1919870); also: nearly all actives have a fitted effect of over 30% in size
# Summary of the method: as §1
# [9] = Quantitative High-Throughput drug screen in 47 multiple myeloma cell lines against the NCATS MIPE library collection: OPM2_DSMZ cell viability assay (AID 1919872); also: nearly all actives have a fitted effect of over 30% in size
# Summary of the method: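 qHTS of the MIPE 4.0 collection: 500 myeloma cells/well, 48 h drug exposure at 37C in 5% CO2, then CellTiter-Glo for 5 min at room temperature before luminescence reading.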
# [10] = Quantitative High-Throughput drug screen in 47 multiple myeloma cell lines against the NCATS MIPE library collection: KMS11_JCRBsus cell viability assay (AID 1919873); also: nearly all actives have a fitted effect of over 50% in size
# Summary of the method: as §1
# [11] = Quantitative High-Throughput drug screen in 47 multiple myeloma cell lines against the NCATS MIPE library collection: OPM1_PLB cell viability assay (AID 1918989); also: nearly all actives have a fitted effect of over 40% in size
# Summary of the method: as §1
# [12] = Quantitative High-Throughput drug screen in 47 multiple myeloma cell lines against the NCATS MIPE library collection: U266_ATCC cell viability assay (AID 1919864); also: nearly all actives have a fitted effect of over 35% in size;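 as to viability (% of DMSO control): 0% = media-only wells without cells and 100% = DMSO-only wells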
# Summary of the method: as §1
# [13] = Quantitative High-Throughput drug screen in 47 multiple myeloma cell lines against the NCATS MIPE library collection: XG6_PLB cell viability assay (AID 1919865); also: nearly all actives have a fitted effect of over 40% in size
# Summary of the method: as §1
# [14] = Quantitative High-Throughput drug screen in 47 multiple myeloma cell lines against the NCATS MIPE library collection: PE2_PLB cell viability assay (AID 1919869); also: nearly all actives have a fitted effect of over 35% in size
# Summary of the method: as §1
# [15] = Quantitative High-Throughput drug screen in 47 multiple myeloma cell lines against the NCATS MIPE library collection: RPMI8226_ATCC cell viability assay (AID 1919871); also: nearly all actives have a fitted effect of over 30% in size
# Summary of the method: as §1
# [16] = Quantitative High-Throughput drug screen in 47 multiple myeloma cell lines against the NCATS MIPE library collection: OCIMY7_PLB cell viability assay (AID 1918987); also: nearly all actives have a fitted effect of over 65% in size
# Summary of the method: as §1
# [17] = Quantitative High-Throughput drug screen in 47 multiple myeloma cell lines against the NCATS MIPE library collection: OCIMY5_PLB cell viability assay (AID 1918988); also: nearly all actives have a fitted effect of over 65% in size
# Summary of the method: as §1
# [18] = Quantitative High-Throughput drug screen in 47 multiple myeloma cell lines against the NCATS MIPE library collection: VP6_DJ cell viability assay (AID 1919867); also: nearly all actives have a fitted effect of over 40% in size
# Summary of the method: as §1
# [19] = Quantitative High-Throughput drug screen in 47 multiple myeloma cell lines against the NCATS MIPE library collection: KMS28BM_JCRB cell viability assay (AID 1919874); also: nearly all actives have a fitted effect of over 35% in size
# Summary of the method: as §1
# [20] = Quantitative High-Throughput drug screen in 47 multiple myeloma cell lines against the NCATS MIPE library collection: L363_DSMZ cell viability assay (AID 1918984); also: nearly all actives have a fitted effect of over 40% in size
# Summary of the method: as §1
# Potency is read from the fitted curve at half-maximal effect.
structure (smiles),measurement,setting,value
C[C@]12CC[C@H](O)CC1=CC[C@H]1[C@H]3CCC(=O)[C@@]3(C)CC[C@@H]12,Potency,[1],inactive
same,Potency,[2],inactive
same,Potency,[3],inactive
same,Potency,[4],inactive
same,viability,[5],106%
same,Potency,[6],7430 nM (active)
same,Potency,[7],inactive
same,Potency,[8],16600 nM (active)
same,Potency,[9],inactive
same,Potency,[10],23500 nM (active)
O=C(Oc1ccc([N+](=O)[O-])cc1)N1CCN(Cc2cccc(Oc3ccccc3)c2)CC1,Potency,[1],inactive
same,Potency,[2],inactive
same,Potency,[3],inactive
same,Potency,[4],inactive
same,Potency,[11],inactive
same,viability,[5],117%
same,Potency,[12],14800 nM (active)
same,Potency,[13],23500 nM (active)
same,Potency,[6],20900 nM (active)
same,Potency,[14],inactive
same,Potency,[15],inactive
same,Potency,[9],inactive
CC1=C(O)C(=O)C=C2C1=CC=C1[C@@]2(C)CC[C@@]2(C)[C@@H]3C[C@](C)(C(=O)O)CC[C@]3(C)CC[C@]12C,Potency,[1],469 nM (active)
same,Potency,[2],833 nM (active)
same,Potency,[3],833 nM (active)
same,Potency,[4],743 nM (active)
same,Potency,[16],296 nM (active)
same,Potency,[17],296 nM (active)
same,Potency,[11],743 nM (active)
same,Potency,[5],1050 nM (active)
same,Potency,[12],743 nM (active)
same,Potency,[13],743 nM (active)
same,Potency,[6],590 nM (active)
same,Potency,[18],935 nM (active)
same,Potency,[7],1480 nM (active)
same,Potency,[15],1180 nM (active)
same,Potency,[9],833 nM (active)
same,Potency,[10],935 nM (active)
same,Potency,[19],833 nM (active)
COCC1(CO)C(=O)C2CCN1CC2 (centres undefined),Potency,[1],469 nM (active)
same,Potency,[2],2640 nM (active)
same,Potency,[3],18700 nM (active)
same,Potency,[20],3320 nM (active)
same,Potency,[16],469 nM (active)
same,Potency,[17],2640 nM (active)
same,Potency,[11],2090 nM (active)
same,Potency,[5],6620 nM (active)
same,Potency,[12],2960 nM (active)
same,Potency,[13],1660 nM (active)
same,Potency,[6],20900 nM (active)
same,Potency,[18],4180 nM (active)
same,Potency,[7],11800 nM (active)
same,Potency,[14],2960 nM (active)
same,Potency,[8],20900 nM (active)
same,Potency,[15],20900 nM (active)
same,Potency,[9],11800 nM (active)
same,Potency,[10],7430 nM (active)
same,Potency,[19],23500 nM (active)
CN1[C@H]2CC(O)C[C@H]1[C@H]1O[C@H]12 (some centres undefined),Potency,[1],16600 nM (active)
same,Potency,[2],18700 nM (active)
same,Potency,[20],inactive
same,Potency,[16],3320 nM (active)
same,Potency,[17],18700 nM (active)
same,Potency,[11],18700 nM (active)
same,Potency,[5],23500 nM (active)
same,Potency,[12],23500 nM (active)
same,Potency,[13],7430 nM (active)
same,Potency,[6],9350 nM (active)
same,Potency,[18],9350 nM (active)
same,Potency,[8],11800 nM (active)
same,Potency,[15],18700 nM (active)
same,Potency,[9],23500 nM (active)
CC(C)(C)[C@]1(O)C[C@@H]2OC(=O)C[C@@]23C(=O)O[C@@H]2OC(=O)[C@H](O)C213 (some centres undefined),Potency,[1],inactive
same,Potency,[2],inactive
same,Potency,[3],inactive
same,Potency,[11],inactive
same,Potency,[12],inactive
same,Potency,[13],inactive
same,Potency,[8],inactive
same,Potency,[15],inactive
same,Potency,[9],inactive
same,Potency,[10],inactive
same,Potency,[19],inactive
C[C@@H]1CC[C@H]2[C@@H](C)C(=O)O[C@@H]3O[C@@]4(C)CC[C@H]1[C@]32OO4,Potency,[1],inactive
same,Potency,[2],inactive
same,Potency,[3],inactive
same,Potency,[16],1870 nM (active)
same,viability,[5],103%
same,Potency,[12],inactive
same,Potency,[6],5900 nM (active)
same,Potency,[14],743 nM (active)
same,Potency,[8],6620 nM (active)
same,Potency,[9],264 nM (active)
same,Potency,[10],inactive
O=S(=O)(F)Cc1ccccc1,Potency,[1],inactive
same,Potency,[2],inactive
same,Potency,[4],inactive
same,Potency,[11],13200 nM (active)
same,Potency,[13],743 nM (active)
same,Potency,[6],235 nM (active)
same,Potency,[18],inactive
same,Potency,[15],inactive
same,Potency,[9],inactive
same,Potency,[10],inactive
same,Potency,[19],inactive
O=C(O)CNC(=O)c1c(O)c2ccccc2n(Cc2ccccc2)c1=O,Potency,[1],inactive
same,Potency,[2],inactive
same,Potency,[4],inactive
same,Potency,[17],inactive
same,Potency,[11],inactive
same,Potency,[13],inactive
same,Potency,[6],inactive
same,Potency,[10],inactive
same,Potency,[19],inactive
CCN1C[C@]2(OC(=O)c3ccccc3NC(C)=O)CC[C@H](OC)[C@@]34[C@H]5CC6[C@@H](OC)C[C@](O)(C(C[C@@H]23)[C@@H]14)[C@@]5(O)[C@@H]6OC,Potency,[1],inactive
same,Potency,[2],inactive
same,Potency,[3],inactive
same,Potency,[20],inactive
same,Potency,[16],inactive
same,Potency,[17],inactive
same,Potency,[11],inactive
same,Potency,[12],inactive
same,Potency,[13],inactive
same,Potency,[6],inactive
same,Potency,[14],inactive
same,Potency,[8],inactive
same,Potency,[15],inactive
same,Potency,[9],inactive
same,Potency,[10],inactive
same,Potency,[19],inactive
C[C@@H]1O[C@@H](O[C@@H]2C=C3CC[C@@H]4[C@@H](CC[C@]5(C)[C@H](c6ccc(=O)oc6)CC[C@@]45O)[C@@]3(C)CC2)[C@H](O)[C@H](O)[C@H]1O,Potency,[1],26.4 nM (active)
same,Potency,[2],6.6 nM (active)
same,Potency,[20],8.3 nM (active)
same,Potency,[4],33.2 nM (active)
same,Potency,[16],13.2 nM (active)
same,Potency,[17],13.2 nM (active)
same,Potency,[5],23.5 nM (active)
same,Potency,[12],9.3 nM (active)
same,Potency,[13],16.6 nM (active)
same,Potency,[18],11.8 nM (active)
same,Potency,[15],23.5 nM (active)
same,Potency,[9],9.3 nM (active)
same,Potency,[10],52.6 nM (active)
same,Potency,[19],8.3 nM (active)
